Laboratory results reported in PubChem BioAssay (NCI).
About 79,000 compounds went through this panel and 15% of them were active in at least one assay; those are over-represented in the sample as a whole. A number with no mark means an inactive call. Calls of active or inactive are those of the source. No stated cut-off is given here; in the data, active means growth inhibition above about 70%; inactive means the rest. Where a SMILES comes first, the peptide text is derived from it. The star is where a group is joined. Fmoc = O=C(OCC1c2ccccc2-c2ccccc21)*; OBn = c1ccc(CO*)cc1; tBu = CC(C)(C)*

Test: NCI Yeast Anticancer Drug Screen. Data for the mlh1 rad18 strain (AID 175)
Conditions: S. cerevisiae mlh1 rad18 strain growth inhibition; at 50.0 µM; stronger effect = higher value
How it was run: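 Inhibition values reflect reduced growth of mutant yeast versus vehicle-treated controls following compound exposure; the mutations affect DNA damage repair.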

For `Nc1nc(Cl)c2nc(Cl)n(C3OC(CO)C(O)C3O)c2n1` (stereo not given), which growth inhibition is on record?
Its growth inhibition is -4.25%.

Which growth inhibition does the source give for `COc1ccc2nc3cc(Cl)ccc3c(NCCCNCCCNc3c4ccc(Cl)cc4nc4ccc(OC)cc34)c2c1` here?
Its growth inhibition is -23.1%.

With `CCCCCCCCCCCCCCCc1cc(=O)n(-c2ccc(NC(C)=O)cc2)n1C` as the molecule, how does the growth inhibition read?
Its growth inhibition is -9.7%.

For `Cc1cccc([N+](=O)[O-])c1C`, which growth inhibition is on record?
The growth inhibition was -15.6%.

With `CCOC(=O)c1c2ccc(/C=C/c3ccccc3)ccc-2c(C(=O)OCC)c1N` as the molecule, how does the growth inhibition read?
The growth inhibition was -22.6%.

For `CN1CCC(CC(O)(c2ccccc2)C2CCCCC2)C1` (stereo not given), which growth inhibition is on record?
Its growth inhibition is -20.9%.

Which growth inhibition does the source give for `Nc1ncnc2c1ncn2C1OC(C(=O)OCCO)C(O)C1O` (stereo not given) here?
The growth inhibition was -22.9%.

With `O=C1CCC(c2n[nH]c(=S)o2)N1` (stereo not given) as the molecule, how does the growth inhibition read?
Its growth inhibition is 4.75%.

For `CN(C)c1nc(Cl)nc2nc(Cl)[nH]c12`, which growth inhibition is on record?
Its growth inhibition is 11.9%.

Which growth inhibition does the source give for `OCCN(CCO)c1ccc(-n2cnc3c(=S)nc[nH]c32)cc1` here?
The growth inhibition was -4.15%.

Which growth inhibition does the source give for `Cc1cccc(C)c1NC(=O)C(=O)Cc1nc2ccccc2s1` here?
The growth inhibition was -6.8%.

With `CC(=O)c1ccc([C@H](O)[C@H](CO)NC(=O)C(Cl)Cl)cc1` as the molecule, how does the growth inhibition read?
Its growth inhibition is -16.2%.

With `CCOC(OCC)/C(C)=N/N(C)C` as the molecule, how does the growth inhibition read?
The growth inhibition was -2.5%.

For `CN(C)CCCCCCNCCC#N`, which growth inhibition is on record?
Its growth inhibition is -1.6%.

Which growth inhibition does the source give for `CCOC(=O)c1[nH]n(-c2ccccc2)c(=O)c1/C=N/C(=S)Nc1c(CC)cccc1CC` here?
Its growth inhibition is -15.1%.

Which growth inhibition does the source give for `COc1cc(C2c3cc4c(cc3OC(N3CCCCC3)C2C)OCO4)cc(OC)c1O` (stereo not given) here?
Its growth inhibition is -9.25%.

For `O=C(O)CNC(=O)NNc1ccccc1`, which growth inhibition is on record?
The growth inhibition was -12.7%.

Which growth inhibition does the source give for `CC(OC(C)(C)C)C(NC(=O)OCC1c2ccccc2-c2ccccc21)C(=O)NC(Cc1ccccc1)C(=O)OCc1ccccc1` (stereo not given) (Fmoc-Thr(tBu)-Phe-OBn; configuration not given here) here?
The growth inhibition was 0.45%.

For `CCCCC(=O)OC[n+]1ccc2c(C)c3[nH]c4ccc(OC)cc4c3c(C)c2c1`, which growth inhibition is on record?
Its growth inhibition is 91.8% (active).

For `C=CCc1cccc(C)c1O`, which growth inhibition is on record?
The growth inhibition was 20.3%.

With `CCOC(=O)CNC(=O)C(=[N+]=[N-])C(=O)COc1ccc(Cl)cc1Cl` as the molecule, how does the growth inhibition read?
The growth inhibition was -5.05%.

For `O=C(CNS(=O)(=O)c1ccccc1)c1ccc(Cl)cc1Cl`, which growth inhibition is on record?
The growth inhibition was 53.8%.

With `COc1cc(-c2ccc(N=Nc3ccc(N)nc3N)c(OC)c2)ccc1N=Nc1ccc(N)nc1N` as the molecule, how does the growth inhibition read?
The growth inhibition was 11.7%.

Which growth inhibition does the source give for `OC1COc2c3ccccc3nn2C1` (stereo not given) here?
Its growth inhibition is 30.1%.

For `Cc1cc(CC(N)C(=O)O)ccc1O` (stereo not given), which growth inhibition is on record?
Its growth inhibition is -16.6%.

With `CC1=CC[C@H]2C(C)=CC[C@@H](C(C)C)[C@@H]2C1` as the molecule, how does the growth inhibition read?
The growth inhibition was 17.4%.

With `CCCCCCCCCCCCCCCCCC[N+]1(C)CCOCC1` as the molecule, how does the growth inhibition read?
Its growth inhibition is 99.5% (active).

Which growth inhibition does the source give for `NC1C(O)C(N)C(O)C(O)C1O` (stereo not given) here?
The growth inhibition was 3.25%.

With `O=C1CC(c2ccccc2)Oc2ccccc21` (stereo not given) as the molecule, how does the growth inhibition read?
Its growth inhibition is -24.1%.

For `CC1CSC(C)(C)C(=O)N1` (stereo not given), which growth inhibition is on record?
Its growth inhibition is 19.9%.

Which growth inhibition does the source give for `Nc1cccc(S(N)(=O)=O)c1` here?
The growth inhibition was 1.4%.

With `Cc1nc2ccccc2c(=O)n1NC(=S)Nc1cccc(Cl)c1` as the molecule, how does the growth inhibition read?
Its growth inhibition is -26.8%.

For `CCOC(=O)c1ccc(NC=O)cc1`, which growth inhibition is on record?
The growth inhibition was -24.1%.

With `C/C(=N\O)c1sc(-n2nc(-c3ccccc3)cc2-c2ccccc2)nc1C` as the molecule, how does the growth inhibition read?
The growth inhibition was 19.3%.

For `O=C(O)CCN1C(=S)CSC1=S`, which growth inhibition is on record?
Its growth inhibition is -24.2%.

Which growth inhibition does the source give for `COc1cc(-c2[nH]ncc2CCCC(=O)Nc2ccccc2[N+](=O)[O-])ccc1O` here?
The growth inhibition was 18.5%.

With `CN(C)CC1CCC/C(=C\c2ccc(N(C)C)cc2)C1=O` (stereo not given) as the molecule, how does the growth inhibition read?
Its growth inhibition is -34.3%.

For `COc1ccc(C2NCCCC2c2ccccc2)cc1` (stereo not given), which growth inhibition is on record?
The growth inhibition was -11.1%.

With `CCOc1c(Cl)c(Cl)c(Cl)c(Cl)c1Cl` as the molecule, how does the growth inhibition read?
Its growth inhibition is 5.4%.

Which growth inhibition does the source give for `CCOC(=O)C(Cc1cc(C)c(O)c(I)c1)NC(C)=O` (stereo not given) here?
Its growth inhibition is -5.85%.
